ssDAF-12 act – activates DAF-12 receptor from parasite S. stercoralis; HEK293 ssDAF-12/GRIP1 lit1-tk-luc reporter, luminescence; % of 3 µM dafachronic acid response; activation, % at 6.8 µM; hit rate 1% among 370,000;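 active = activation above the mean over all tested compounds plus 3 SD, cut at about 0.9% in these data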;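 note: 0% = DMSO-only wells and 100% = 3 µM delta7-dafachronic acid wells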
DAX1 inh-1 – inhibitors of human orphan nuclear receptor DAX1 (NR0B1) | P51843 | HEK293 Gal4-DAX1 luciferase reporter, luminescence | inhibition, % at 6.75 µM | hit rate 0.99% among 340,000 | AID 504766;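 active = inhibition above the mean over all tested compounds plus 3 SD, cut at about 4.2% in these data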;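 note: 0% = DAX1-transfected cells with DMSO and 100% = empty-vector control cells with DMSO; inhibition shows as a rise in luminescence from relieved DAX1 repression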
Target sequence (P51843 207-470 limits assumed): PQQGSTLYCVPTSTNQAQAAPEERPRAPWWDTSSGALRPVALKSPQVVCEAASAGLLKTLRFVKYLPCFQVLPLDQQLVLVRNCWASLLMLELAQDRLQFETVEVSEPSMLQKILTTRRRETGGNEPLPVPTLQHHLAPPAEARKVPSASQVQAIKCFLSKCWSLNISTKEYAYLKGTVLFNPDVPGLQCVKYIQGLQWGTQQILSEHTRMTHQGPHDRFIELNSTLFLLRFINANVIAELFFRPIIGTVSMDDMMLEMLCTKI
SMARCA2 activ – SMARCA2 function activation, primary screen | MG213 cells, MMTV-luciferase reporter, dexamethasone, overnight | activation, % at 9.1 µM | hit rate 1% among 370,000 | AID 652017; in the data active = activation above about 7.8%;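 note: 0% = vehicle wells and 100% = reference activator wells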
DAX1 inh-2 – blocks DAX1 repression of SF-1 activated StAR promoter | HEK293T StAR-luciferase reporter, SF-1/DAX-1 repression relief | inhibition, % at 6.8 µM | hit rate 1.1% among 370,000 | AID 652010;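 active = inhibition above the mean over all tested compounds plus 3 SD, cut at about 3.6% in these data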;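 note: 0% = DAX-1 cells with DMSO and 100% = cells lacking DAX-1 with DMSO; higher inhibition means more luminescence from relief of DAX-1 repression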
hgDAF12 agonist – activates the H. glycines DAF-12 receptor ligand-binding domain; HEK293 GAL4-hgDAF12 UAS-luciferase reporter, agonist luminescence; normalized to butyrate control; activation, % at 6.8 µM; hit rate 1.8% among 370,000;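 active = activation above a cutoff set at the mean of all screened compounds plus 3 SD, cut at about 10% in these data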;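 note: 0% = DMSO wells and 100% = sodium butyrate wells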
hcDAF12 agonist – H. contortus DAF-12 activation, primary screen; HEK293 hcDAF-12 lit1-tk-luc reporter, luminescence; 0% DMSO, 100% Δ7-dafachronic acid; hit rate 1.4% among 370,000; activation, % at 6.8 µM;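 active = activation above the mean of all tested compounds plus 3 SD, cut at about 5.5% in these data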;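 note: 100% = response to 3 µM Δ7-dafachronic acid high control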
SMARCA2 act conf – confirmation of SMARCA2 (BRM) function activators; shares compounds with SMARCA2 activ; MG213 cells, MMTV-luciferase with dexamethasone, luminescence, overnight; MG213 cells expressing E1A, Rb sequestered; DMSO wells 0%, reference activator 100%; activation, % at 9.1 µM; hit rate 30% among 3,500;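 active = activation above its plate's cutoff, the mean activation of tested wells plus 3 SD, cut at about 7.9% in these data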
VP16 Luc act – counter-screen for SMARCA2 activators: GAL4-VP16 luciferase reporter activation; hit rate 41% among 3,500; shares compounds with SMARCA2 activ; HEK293 GAL4-VP16 pG5luc reporter, luciferase luminescence; scaled: DMSO wells 0%, SAHA wells 100%; activation, % at 9.1 µM;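 active = activation above the solvent-only control well mean plus 3 SD, averaged across control plates, cut at about 5.2% in these data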
The depositor's hits bear a star. In the library only some 4.8% were active in any assay of this set; here they are far more common.

What do the screens show for `COc1ccc(C(=O)N2CCCC(O)C2)cc1OC1CCN(C(C)C)CC1` (stereo unspecified)?
ssDAF-12 act: 0; DAX1 inh-1: 0; SMARCA2 activ: 8.2*; DAX1 inh-2: 0; hgDAF12 agonist: 2; hcDAF12 agonist: 2; SMARCA2 act conf: 4; VP16 Luc act: 1

What do the screens show for `CSCCNC(=O)c1ccc(OC2CCN(CCc3ccccc3)CC2)cc1`?
ssDAF-12 act: -1; DAX1 inh-1: 3; SMARCA2 activ: 8.0*; DAX1 inh-2: 0; hgDAF12 agonist: -1; hcDAF12 agonist: -1; SMARCA2 act conf: -1; VP16 Luc act: 0

How did CC(C)CSc1nnc(-c2ccco2)n1C do in these assays?
ssDAF-12 act: -1; SMARCA2 activ: 8.4*; DAX1 inh-2: -1; hgDAF12 agonist: 8; hcDAF12 agonist: 1; SMARCA2 act conf: 8.9*; VP16 Luc act: 2

Results for O=C(COc1cccnc1[N+](=O)[O-])Nc1cccc(Br)c1 ?
ssDAF-12 act: -1; DAX1 inh-1: 1; SMARCA2 activ: 11*; DAX1 inh-2: 2; hgDAF12 agonist: 9; hcDAF12 agonist: -1; SMARCA2 act conf: 7; VP16 Luc act: 5

How did Cc1cc(C(F)F)n2ncc(C(=O)NCCc3ccc(Cl)cc3)c2n1 do in these assays?
ssDAF-12 act: -1; DAX1 inh-1: -1; SMARCA2 activ: 0; DAX1 inh-2: 0; hgDAF12 agonist: 4; hcDAF12 agonist: -2

Results for O=C(NC(CC(=O)N1CCN(c2ccccc2)CC1)c1ccccc1)c1ccccc1 (stereo unspecified) ?
ssDAF-12 act: -2; DAX1 inh-1: 2; SMARCA2 activ: 0; DAX1 inh-2: -1; hgDAF12 agonist: -2; hcDAF12 agonist: -2

Results for Cn1c(=O)cc(SCC(=O)NCCC2=CCCCC2)c2ccc(Cl)cc21 ?
ssDAF-12 act: -1; DAX1 inh-1: 1; SMARCA2 activ: 8.3*; DAX1 inh-2: 0; hgDAF12 agonist: 1; hcDAF12 agonist: 0; SMARCA2 act conf: 5; VP16 Luc act: 2

How did COc1cc(OC)c2c(c1)O/C(=C\c1ccccc1)C2=O do in these assays?
ssDAF-12 act: 0; SMARCA2 activ: 11*; DAX1 inh-2: 0; hgDAF12 agonist: 9; hcDAF12 agonist: 1; SMARCA2 act conf: 7; VP16 Luc act: 9.4*

How did CCCCCCn1c(SCCOC)nc2c1c(=O)[nH]c(=O)n2C do in these assays?
ssDAF-12 act: -1; DAX1 inh-1: 1; SMARCA2 activ: -2; DAX1 inh-2: 0; hgDAF12 agonist: -4; hcDAF12 agonist: -1

Results for O=[N+]([O-])c1cnc(Sc2ccncn2)s1 ?
ssDAF-12 act: -1; DAX1 inh-1: 0; SMARCA2 activ: 12*; DAX1 inh-2: -1; hgDAF12 agonist: 1; hcDAF12 agonist: -1; SMARCA2 act conf: -15; VP16 Luc act: 5.5*

Results for O=c1oc2ccccc2c(O)c1/C=C1\C=Nc2ccccc21 ?
ssDAF-12 act: 0; DAX1 inh-1: 2; SMARCA2 activ: -7; DAX1 inh-2: 0; hgDAF12 agonist: 2; hcDAF12 agonist: 5

How did CC1CCC2(CC1)NC(=O)N(CC(=O)N1CCc3ccccc3C1)C2=O (stereo unspecified) do in these assays?
ssDAF-12 act: -1; DAX1 inh-1: -1; SMARCA2 activ: -2; DAX1 inh-2: -1; hgDAF12 agonist: 2; hcDAF12 agonist: -1

What do the screens show for `Cn1cc(Br)c(C(=O)Nc2sc3c(c2C(N)=O)CCC3)n1`?
ssDAF-12 act: -1; DAX1 inh-1: 0; SMARCA2 activ: 8.7*; DAX1 inh-2: 1; hgDAF12 agonist: 1; hcDAF12 agonist: 0; SMARCA2 act conf: 2; VP16 Luc act: 6.7*

How did Cn1cnc2c(SCc3ccccc3)ncnc21 do in these assays?
ssDAF-12 act: -1; DAX1 inh-1: 1; SMARCA2 activ: 9.7*; DAX1 inh-2: 3; hgDAF12 agonist: 7; hcDAF12 agonist: 0; SMARCA2 act conf: 6; VP16 Luc act: 5

Results for Cc1cc(C)c(S(=O)(=O)N2CCOC23CCN(S(C)(=O)=O)CC3)c(C)c1 ?
ssDAF-12 act: -1; DAX1 inh-1: 2; SMARCA2 activ: 14*; DAX1 inh-2: 1; hgDAF12 agonist: -1; hcDAF12 agonist: -1; SMARCA2 act conf: -3; VP16 Luc act: 1

How did COc1cccc(CNC(=O)[C@@H]2CCCN2C(=O)[C@@H]2CCCN2S(=O)(=O)c2ccc(OC)c(C)c2)c1 do in these assays?
ssDAF-12 act: 0; SMARCA2 activ: 9.1*; DAX1 inh-2: 0; hgDAF12 agonist: 0; hcDAF12 agonist: -1; SMARCA2 act conf: 1; VP16 Luc act: 1

What do the screens show for `Oc1ccc(/C=N/NC(=S)NCc2ccco2)cc1`?
ssDAF-12 act: -1; DAX1 inh-1: -1; SMARCA2 activ: 0; DAX1 inh-2: 0; hgDAF12 agonist: 3; hcDAF12 agonist: -2

How did COC(=O)c1sc(NC(=O)COc2cccc3ccccc23)nc1C do in these assays?
ssDAF-12 act: -1; DAX1 inh-1: 0; SMARCA2 activ: 10*; DAX1 inh-2: 0; hgDAF12 agonist: 1; hcDAF12 agonist: 1; SMARCA2 act conf: 4; VP16 Luc act: 2

Results for C=CCSc1nnc(NC(=O)CSc2nc3ccccc3o2)s1 ?
ssDAF-12 act: -1; DAX1 inh-1: 1; SMARCA2 activ: -1; DAX1 inh-2: 1; hgDAF12 agonist: 2; hcDAF12 agonist: -1

How did CN(C)S(=O)(=O)Oc1ccsc1C(=O)Nc1ccc(Cl)c(Cl)c1 do in these assays?
ssDAF-12 act: -1; DAX1 inh-1: 0; SMARCA2 activ: 3; DAX1 inh-2: -1; hgDAF12 agonist: -1; hcDAF12 agonist: -2

How did COc1ccc(CNCCC2(Cc3ccccc3)CC(C)N(C)CC2C)cc1OC (stereo unspecified) do in these assays?
ssDAF-12 act: -1; DAX1 inh-1: 1; SMARCA2 activ: 8.3*; DAX1 inh-2: 1; hgDAF12 agonist: -4; hcDAF12 agonist: -1; SMARCA2 act conf: 5; VP16 Luc act: 2

How did Cc1ccc(NC(=O)COC(=O)Cn2c(C)csc2=O)cc1 do in these assays?
ssDAF-12 act: -2; DAX1 inh-1: -1; SMARCA2 activ: -4; DAX1 inh-2: 0; hgDAF12 agonist: -1; hcDAF12 agonist: 0

Bioassay records: PubChem, The Scripps Research Institute Molecular Screening Center
